HCMV inh = qHTS Assay for inhibitors of the human cytomegalovirus (HCMV) | AID 1259415, 2018 | HFF cells, HCMV-luciferase reporter, 72 h; active compounds read low | actives 4.5% (n = 410,000) | activity change, negative = inhibition, % at 57.5 µM; in the data active = activity change below about -60%; inconclusive = no clear call, values can overlap the other calls; inactive = above about -39%
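Two-dose cell screen: HFF monolayers treated with compounds and infected with luciferase-expressing HCMV at 1 PFU/cell, 72 h at 37C, then lysed for luciferase measurement.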
VACV Venus inh = qHTS for Stage-Specific Inhibitors of Vaccinia Orthopoxvirus: Venus Reporter Primary qHTS; Potency, µM (series often up to 36.5 µM), inactives show at the highest dose activity change, negative = inhibition, actives largely listed as inhibitors; actives 0.46% (n = 330,000); AID 720580, 2013; Vaccinia virus Venus reporter expression, fluorescence; calls by dose curve; tested in A549 cells; note: potency is the fitted concentration of half-maximal effect; nearly all actives have a fitted effect of over 30% in size
Vaccinia mCherry = qHTS for Stage-Specific Inhibitors of Vaccinia Orthopoxvirus: mCherry Reporter Primary qHTS; Vaccinia virus mCherry reporter infection, fluorescence; Potency, µM (top dose mostly 36.5 µM), for inactives: top-dose activity change, negative = inhibition, usual class: inhibitors; actives 0.63% (n = 310,000); AID 720579, 2013; calls by dose curve; tested in A549 cells; note: potency is the fitted concentration of half-maximal effect; nearly all actives have a fitted effect of over 35% in size
Lassa entry inh = qHTS for Inhibitors of binding or entry into cells for Lassa Virus; Potency, µM (doses to about 37.9 µM), inactives show at the highest dose activity change, negative = inhibition, usual class: inhibitors; actives 1.2% (n = 300,000); Lassa virus pseudotype entry inhibition, cell reporter; calls by dose curve; tested in HEK293 cells; note: potency is the fitted concentration of half-maximal effect; nearly all actives have a fitted effect of over 50% in size
HCV inhibitor = qHTS Assay for Inhibitors of Hepatitis C Virus (HCV); actives 3.4% (n = 340,000); Huh7.5.1 HCVcc-Cre infection, luciferase reporter, 44 h; Potency, µM (top dose mostly 41.8 µM), inactives show at the highest dose activity change, negative = inhibition, usual class: inhibitors; active = well fitted inhibition curve with a large enough effect; inconclusive = small, poorly fitted or top-dose-only effect, or another doubt; inactive = no such curve, though single readings can be large or run the other way; note: potency is the fitted concentration of half-maximal effect
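1,000 cells/well; 4 h culture; + compound; + HCVcc-Cre (~0.5 moi); 44 h; luciferase substrate, RT 15 min; read 15 sec.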
Marburg entry inh = qHTS for inhibitors of binding or entry into cells for Marburg Virus; Marburg virus pseudotyped entry inhibition, cell reporter; Potency, µM (top dose mostly 37.8 µM), for the others: at the highest dose activity change, negative = inhibition, hits mostly inhibitors; actives 1.8% (n = 300,000); AID 540276, 2011; calls by dose curve; tested in HEK293 cells; note: potency is the fitted concentration of half-maximal effect
Starred values were filed as active, the others as inactive; [ ] = remark or other dose. Shown are actives, neighbours in structure and some others; about 7.8% of the full set was active somewhere. % is set by controls: 0 for no effect and ±100 for the full control effect.

For CCCCCCCCCCOC(=O)Cn1c(COc2ccccc2)[n+](C)c2ccccc21 the results were HCMV inh -40, VACV Venus inh 11µM*, Vaccinia mCherry inconclusive and HCV inhibitor inconclusive.
O=S(=O)(O)c1ccc(N=Nc2ccccc2)cc1 was read as HCMV inh -3, VACV Venus inh -17%, Vaccinia mCherry inactive, Lassa entry inh 19%[46.1 µM], HCV inhibitor 25% and Marburg entry inh 14%[46.1 µM].
Cc1cc(C)cc(Oc2c(C(F)(F)F)oc3c(CN4CCCC(C)C4)c(O)ccc3c2=O)c1 (stereo not drawn) was read as HCMV inh 19, VACV Venus inh 0%, Vaccinia mCherry -5%, Lassa entry inh 1%[46.1 µM] and Marburg entry inh -5%[46.1 µM].
For CC12CN3CC(C)(CN(C1)C3c1ccc(OCc3ccccc3)cc1)C2=O (stereo not drawn) the results were HCMV inh -4, VACV Venus inh -9%, Vaccinia mCherry -7%, Lassa entry inh 27%[46.1 µM] and Marburg entry inh 26%[46.1 µM].
For COc1cccc(C(=O)NCCc2csc3nc(-c4ccccc4F)nn23)c1OC the results were HCMV inh 7, VACV Venus inh -6%, Vaccinia mCherry -4% and Lassa entry inh -13%[46.1 µM].
`Cc1ccc(NC(=O)CN2CCN(C3CCCCC3)C(=O)C2=O)cc1C` gave HCMV inh 5, VACV Venus inh -2%, Vaccinia mCherry -13% and Lassa entry inh 23%[46.1 µM].
For NS(=O)(=O)c1ccc(NC(=O)c2c(Cl)cccc2Cl)cc1 the results were HCMV inh -14, VACV Venus inh -3%, Vaccinia mCherry -7%, Lassa entry inh 0%, HCV inhibitor 3% and Marburg entry inh -4%[46.1 µM].
Screening Cc1ccc2nc(-c3cc(NC(=O)COc4ccc(C)c(C)c4)ccc3Cl)oc2c1 returned HCMV inh 49, VACV Venus inh -13%, Vaccinia mCherry -11%, Lassa entry inh -1%[46.1 µM] and Marburg entry inh 14%[46.1 µM].
CC(C(=O)N1CCCCC1)N1CCN(S(=O)(=O)c2ccc(Cl)cc2)CC1 (stereo not drawn) was read as HCMV inh 1 and HCV inhibitor 13%.
For COc1ccc(OCc2nn3c(Cn4cnc5ccccc54)nnc3s2)cc1 the results were HCMV inh -68*, VACV Venus inh -25%, Vaccinia mCherry -3%, Lassa entry inh -24%, HCV inhibitor inconclusive and Marburg entry inh inconclusive.
Screening CCOC(=O)c1cc(S(=O)(=O)N(C)Cc2ccccc2)cn1C returned HCMV inh 16, VACV Venus inh -10%, Vaccinia mCherry inactive, Lassa entry inh 13µM*, HCV inhibitor -16% and Marburg entry inh inconclusive.
CC1Cc2nc(SCC(=O)c3ccccc3)n(Cc3ccccc3)c(=O)c2S1 (stereo not drawn) was read as HCMV inh -10, VACV Venus inh -8%, Vaccinia mCherry -5% and HCV inhibitor 11µM*.
CC(C)NC(=O)c1ccccc1NC(=O)Cc1ccc([N+](=O)[O-])cc1 was read as HCMV inh 22, VACV Venus inh -11%, Vaccinia mCherry inactive, Lassa entry inh 14%, HCV inhibitor 8% and Marburg entry inh -16%.
Screening CCOC(=O)c1c(C)n(S(=O)(=O)c2ccc(C)cc2)c2ccc(NS(=O)(=O)c3ccc(C)cc3)cc12 returned HCMV inh 23, VACV Venus inh -19%, Vaccinia mCherry -27%, Lassa entry inh 6.3µM* and Marburg entry inh -30%[46.1 µM].
`CCNc1nc(SCc2ccccc2)nc(N2CCOCC2)n1` gave HCMV inh -16, VACV Venus inh -16%, Lassa entry inh inconclusive, HCV inhibitor 5.6µM* and Marburg entry inh inconclusive.
Cc1cc(C)c(C#N)c(SCS(=O)Cc2ccccc2)n1 (stereo not drawn) was read as HCMV inh -23, VACV Venus inh 4%, Vaccinia mCherry -10%, Lassa entry inh -14%, HCV inhibitor inconclusive and Marburg entry inh -1%.
For COc1ccc(Cn2c(SCc3cc(C)ccc3C)nc3cc(OC)c(OC)cc3c2=N)cc1 the results were HCMV inh -23, Lassa entry inh 6.5µM*, HCV inhibitor 2.8µM* and Marburg entry inh 4.6µM*.
COCC(C)n1c(SCc2cc(C(=O)OC)c(C)o2)nc2ccccc2c1=O (stereo not drawn) was read as HCMV inh -32, VACV Venus inh -15%, Vaccinia mCherry -1%, Lassa entry inh inconclusive, HCV inhibitor 11µM* and Marburg entry inh inconclusive.
Clc1cccc(Nc2cc3c(cn2)ncn3Cc2ccco2)c1 was read as HCMV inh 29.
For O=C(C1CCC(Cn2c(=S)[nH]c3ccccc3c2=O)CC1)N1CCN(c2ccccc2)CC1 (stereo not drawn) the results were HCMV inh inconclusive, VACV Venus inh -29%, Vaccinia mCherry inconclusive, Lassa entry inh 4%, HCV inhibitor 10µM* and Marburg entry inh inconclusive.
Screening COc1ccc(-n2c(-c3ccccc3)nnc2-c2ccc(Cl)cc2)cc1 returned HCMV inh 8, VACV Venus inh 9%, Vaccinia mCherry -2%, Lassa entry inh 1%, HCV inhibitor 16% and Marburg entry inh 10%[46.1 µM].
CC(C)(C)c1cc(CCC(=O)NNC(=O)c2ccco2)cc(C(C)(C)C)c1O was read as HCMV inh -27, VACV Venus inh -19%, Vaccinia mCherry -20%, Lassa entry inh 1%, HCV inhibitor inconclusive and Marburg entry inh 8.9µM*.
For CCC(Sc1nc2cc3c(cc2c(=O)n1CCCCCC(=O)NCc1ccc2c(c1)OCO2)OCO3)C(=O)NCCCOC (stereo not drawn) the results were HCMV inh -19, VACV Venus inh -6%, Vaccinia mCherry -8% and Lassa entry inh 4%[46.1 µM].
Screening O=C(NCc1cc(C(F)(F)F)ccc1Cl)c1cccc2c1C(=O)c1ccc(N3CCOCC3)cc1S2(=O)=O returned HCMV inh -11, VACV Venus inh 10µM*, Vaccinia mCherry -28% and HCV inhibitor -2%.
`CCOC(=O)N1CCC(NC(=O)C2CCN(c3nc(-c4ccc(OC)cc4)no3)CC2)CC1` gave HCMV inh -65*, Lassa entry inh -7%, HCV inhibitor inconclusive and Marburg entry inh -22%.
For CC1Sc2ccc(S(=O)(=O)NCCc3ccc(S(N)(=O)=O)cc3)cc2NC1=O (stereo not drawn) the results were HCMV inh inconclusive, VACV Venus inh -2%, Vaccinia mCherry inactive, Lassa entry inh 7%[46.1 µM], HCV inhibitor 3% and Marburg entry inh 0%[46.1 µM].
Screening O=C1COCc2ccc(-c3ccc(Cl)cc3)cc2N1CCN1CCOCC1 returned HCMV inh -9.
For CCC(=O)N1CCc2cc(S(=O)(=O)NCCC(=O)NC(C)c3ccccc3)ccc21 (stereo not drawn) the results were HCMV inh -1, VACV Venus inh -3%, Vaccinia mCherry -5%, Lassa entry inh 22%[46.1 µM] and Marburg entry inh -5%[46.1 µM].
`CCN(CC(=O)Nc1ccc(OC)cc1)C(=O)c1ccccc1Sc1ccccc1C#N` gave HCMV inh -19, VACV Venus inh 2%, Vaccinia mCherry inconclusive, Lassa entry inh -18%, HCV inhibitor 22µM* and Marburg entry inh inconclusive.
`COCCNc1nc(-c2cc(-c3ccccc3)on2)cc(C(C)C)n1` gave HCMV inh -63*, VACV Venus inh -15%, Vaccinia mCherry -7% and HCV inhibitor 10µM*.
